{"source": "PubChem BioAssay (NCATS)", "note": "Several values for one entry are separate records, joined by “and”; a condition that tells them apart may be missing. Equal values may be shown once. Results filed as inconclusive are left out. Values without a mark were called inactive. Activity calls are given as the source filed them. The call rests on the fitted dose curve; in most records, active means well fitted inhibition curve with a large enough effect; inconclusive means small, poorly fitted or top-dose-only effect; inactive means flat fitted curve, though single readings scatter. On the % scale 0 is the no-effect control and ±100 the full control effect; potency means the concentration at half of the fitted maximal effect."}
{"assay": "Primary qHTS for inhibitors of nuclear receptor binding SET domain protein 2 (NSD2) in an isogenic RCH-ACV NSD2 p.E1099K mutant (9B) (AID 1645876); further: nearly all actives have a fitted effect of over 70% in size", "conditions": "RCH-ACV NSD2 E1099K (9B) viability, CellTiter-Glo, 72 h; series mostly up to 44.9 µM; activity change, negative = viability loss: at the top concentration"}
{"smiles": "c1ccc2c(-c3cnn4cc(-c5ccc(N6CCNCC6)cc5)cnc34)ccnc2c1", "Potency": "2.63 µM (active)"}
{"smiles": "CCS(=O)(=O)N1CC(CC#N)(n2cc(-c3ncnc4[nH]ccc34)cn2)C1", "Potency": "18.6 µM (active)"}
{"smiles": "Nc1ncnc2c1nc(Cl)n2[C@@H]1O[C@H](CO)[C@@H](O)[C@@H]1O", "Potency": "18.6 µM (active)"}
{"smiles": "O=C(Nc1cc(Cl)cc2c1[nH]c1cnccc12)c1cccnc1", "Potency": "inactive"}
{"smiles": "N[C@H](CSC(c1ccccc1)(c1ccccc1)c1ccccc1)C(=O)O", "activity change, negative = viability loss": "-5.14%"}
{"smiles": "COc1ccc(C2Sc3ccccc3N(CCN(C)C)C(=O)C2OC(C)=O)cc1", "note": "(stereo not drawn)", "activity change, negative = viability loss": "-1.28% [at 17.3 µM]"}
{"smiles": "CC[C@@]1(O)C[C@H](O[C@H]2C[C@H](N(C)C)[C@H](O[C@H]3C[C@H](O)[C@H](O[C@H]4CCC(=O)[C@H](C)O4)[C@H](C)O3)[C@H](C)O2)c2c(cc3c(c2O)C(=O)c2c(O)cccc2C3=O)[C@@H]1C(=O)OC", "Potency": "2.63 µM (active)"}
{"smiles": "COc1cc(N2CCC(N3CCN(C)CC3)CC2)ccc1Nc1ncnc(Nc2ccccc2S(=O)(=O)C(C)C)n1", "Potency": "6.49 µM (active) and 9.34 µM (active)"}
{"smiles": "COc1ccc2cccc(CCNC(C)=O)c2c1", "Potency": "inactive"}
{"smiles": "CNC1CCC(N(Cc2cccc(-c3ccncc3)c2)C(=O)c2sc3c(F)ccc(F)c3c2Cl)CC1", "note": "(stereo not drawn)", "Potency": "8.33 µM (active) and 8.17 µM (active)"}
{"smiles": "CC1CCC(C(=O)N(c2cc(C#CC(C)(C)C)sc2C(=O)O)C2CCC(O)CC2)CC1", "note": "(stereo not drawn)", "Potency": "20.9 µM (active)"}
{"smiles": "C=C1C(=O)[C@@]23C(CC[C@@H]1[C@H]2O)[C@@]12CO[C@]3(O)[C@@H](O)[C@@H]1C(C)(C)CC[C@@H]2O", "note": "(stereo partly drawn)", "Potency": "2.35 µM (active)"}
{"smiles": "CCCCCN(C)CCC(O)(P(=O)(O)O)P(=O)(O)O", "outcome": "inactive [at 4.96 µM]"}
{"smiles": "C[N+](C)(C)CC(=O)O", "Potency": "inactive"}
{"smiles": "CC(C)C(C)C=CC(C)C1CCC2C3=CC=C4CC(O)CCC4(C)C3CCC21C", "note": "(stereo not drawn)", "activity change, negative = viability loss": "1.14%"}
{"smiles": "Clc1cc(Cl)cc(CNc2ncncc2-c2ccc3c(c2)OCO3)c1", "Potency": "13.2 µM (active)"}
{"smiles": "O=c1cc(-c2cccc3c2Sc2ccccc2S3)oc(N2CCOCC2)c1", "Potency": "11.6 µM (active) and 14.8 µM (active)"}
{"smiles": "O=C(NCc1ccccc1)c1csc(Nc2ccncn2)n1", "Potency": "11.8 µM (active)"}
{"smiles": "Cn1c(N2CCCCS2(=O)=O)nc(C(=O)NCc2ccc(F)cc2)c(O)c1=O", "activity change, negative = viability loss": "-1.28%"}
{"smiles": "O=C(NC1CCOCC1)c1ccc(-c2cc(-c3cn[nH]c3-c3ccccn3)ccn2)cc1", "activity change, negative = viability loss": "-3.25%"}
{"smiles": "Oc1ccc(C2=Cc3ccc(O)cc3OC2)cc1", "Potency": "1.18 µM (active)"}
{"smiles": "N#Cc1ccc(NC(=O)Nc2ccccc2Br)c2n[nH]nc12", "activity change, negative = viability loss": "-8.61%"}
{"smiles": "CC(C)(C)c1cc(C(=O)O)c(NC(=O)Nc2ccc3[nH]ncc3c2)s1", "Potency": "inactive"}
{"smiles": "COc1cccc([C@@H](C)NCCCc2ccccc2Cl)c1", "Potency": "18.6 µM (active)"}
{"smiles": "O=C(O)Cc1cccc2ccccc12", "Potency": "inactive"}
{"smiles": "CCOC(=O)C1=C(N)Oc2ccc(Br)cc2C1C(C#N)C(=O)OCC", "note": "(stereo not drawn)", "Potency": "inactive"}
{"smiles": "O=C1C(Cl)=C(NCCN2CCOCC2)C(=O)c2ncccc21", "Potency": "7.42 µM (active)"}
{"smiles": "Cc1cnc(C(=O)O)c[n+]1[O-]", "activity change, negative = viability loss": "5.64%"}
{"smiles": "COc1ccc(-c2nc(N3CCOCC3)c3sc(CN(C)c4ncc(C(=O)NO)cn4)cc3n2)cn1", "Potency": "7.3 nM (active) and 29.5 nM (active)"}
{"smiles": "O=C(O)c1ccccc1C(=O)Nc1ccc(-c2ccccc2)cc1", "Potency": "inactive"}
{"smiles": "CC(C)(C)COc1ccc(-n2cc(C(=O)O)cn2)cc1C#N", "activity change, negative = viability loss": "-62.9%"}
{"smiles": "Cc1ccccc1C(C(=O)NC1CCCCC1)N(C(=O)Cn1ccnc1C)c1cccc(F)c1", "note": "(stereo not drawn)", "activity change, negative = viability loss": "9.21%"}
{"smiles": "CCOC(CN1C(=O)[C@](CC(=O)Nc2ccc(C)cc2)(NC(=O)Nc2ccc(C)cc2)c2ccccc21)OCC", "Potency": "10.5 µM (active)"}
